Compound activity from PubChem.
Hits are enriched below; roughly 2.2% of the tested compounds scored in any of these assays.
IEC-6 tox: kills IEC-6 intestinal cells in KLF5 counter-screen; IEC-6 cytotoxicity, luminescence viability; inhibition, % at 5 µM; actives 0.78% (n = 290,000); in the data active means inhibition above about 22%
APP transl inh: APP translation inhibition; inhibition, % at 2 µM; AID 1285; SH-SY5Y APP 5'UTR-luciferase reporter, luminescence; actives 0.82% (n = 190,000);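 active means inhibition above a set limit, derived from the sample mean plus 3 SD, cut at about 45% in these data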
BaF3 parental: parental Ba/F3 viability inhibition as JAK2V617F counter-screen; CellTiter-Glo ATP luminescence; inhibition, % at 5.6 µM; actives 1.1% (n = 220,000);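 active means inhibition above a per-campaign cutoff, the mean inhibition of all tested compounds plus 3 SD, cut at about 27% in these data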
aSyn 5UTR inh: MLPCN primary screen, SNCA 5' untranslated region; inhibition, % (tested at 7.5 µM); alpha-synuclein 5'UTR reporter, inhibitor activity; actives 0.82% (n = 300,000); AID 1813; in the data active means inhibition above about 60%;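 further: H4 neuroglioblastoma cells stably carrying SNCA 5'UTR luciferase fusion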
KLF5 inh: inhibitors of KLF5 expression; DLD-1 KLF5 promoter-luciferase reporter, luminescence; inhibition, % at 5 µM; actives 0.23% (n = 290,000);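 active means inhibition above a per-plate limit of that plate's mean compound inhibition plus 3 SD, cut at about 60% in these data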;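 further: higher means less KLF5 promoter-driven luciferase light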
Ba/F3 V617F tox: loss of viability in JAK2V617F-driven Ba/F3 cells; Ba/F3 EpoR-JAK2V617F viability, ATP luminescence; inhibition, % at 5.6 µM; actives 1.1% (n = 220,000); AID 1446;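 active means inhibition above the campaign mean plus 3 SD over all tested compounds, cut at about 24% in these data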;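 further: cytokine-independent growth of Ba/F3 cells driven by EpoR plus mutant JAK2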
BaF3 parental 2: reduces parental Ba/F3 viability, JAK2V617F counter-screen | shares compounds with Ba/F3 V617F tox | CellTiter-Glo luminescence; cells kept alive by added IL-3 | inhibition, % at 5.6 µM | actives 31% (n = 580);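 active means cell growth inhibition above the hit limit set in the earlier mutant JAK2 cell screen, cut at about 27% in these data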
JAK2V617F confrm: confirmation: loss of viability in JAK2V617F-dependent Ba/F3 cells; actives 66% (n = 580); inhibition, % at 5.6 µM; Ba/F3 EpoR-JAK2V617F viability, CellTiter-Glo luminescence; shares compounds with Ba/F3 V617F tox;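 active means mean inhibition above the hit cutoff derived in the earlier primary screen, cut at about 25% in these data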;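 further: higher means lower luminescence from reduced cell ATP and viability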
Hits are given with their value.

Results for CC(NC(=O)c1ccco1)C(=O)N1CCCCC1 (centres undefined) ?
IEC-6 tox: inactive; aSyn 5UTR inh: inactive; KLF5 inh: inactive

What do the screens show for `CNCC(O)Cn1c2c(c3ccccc31)CCCC2` (centres undefined)?
IEC-6 tox: inactive; APP transl inh: inactive; BaF3 parental: inactive; aSyn 5UTR inh: inactive; KLF5 inh: inactive; Ba/F3 V617F tox: inactive

Results for CCOc1ccc(Nc2nc(N)nc(CCl)n2)cc1 ?
IEC-6 tox: 100.5; BaF3 parental: inactive; aSyn 5UTR inh: 96.0; KLF5 inh: inactive; Ba/F3 V617F tox: 98.6; BaF3 parental 2: inactive; JAK2V617F confrm: 99.2

How did CC1CCCN(CCCNC(=O)c2cc3c(Cl)nc4ccccc4c3s2)C1 (centres undefined) do in these assays?
IEC-6 tox: inactive; APP transl inh: inactive; BaF3 parental: inactive; aSyn 5UTR inh: inactive; KLF5 inh: inactive; Ba/F3 V617F tox: 63; BaF3 parental 2: inactive; JAK2V617F confrm: 85

What do the screens show for `Cc1ccccc1CS(=O)(=O)c1nnc([C@H](Cc2ccccc2)NC(=O)OC(C)(C)C)o1`?
IEC-6 tox: inactive; APP transl inh: 70; BaF3 parental: inactive; aSyn 5UTR inh: inactive; KLF5 inh: inactive; Ba/F3 V617F tox: 37; BaF3 parental 2: inactive; JAK2V617F confrm: 95

What do the screens show for `CCn1c(CNC(=O)c2ccccc2OC)nnc1SCC(=O)c1ccc(F)cc1`?
IEC-6 tox: inactive; aSyn 5UTR inh: inactive; KLF5 inh: inactive

What do the screens show for `CC(=O)Nc1ccc(NC(=O)C(C)OC(=O)C2CCN(S(=O)(=O)c3ccc4c(c3)OCCO4)CC2)cc1` (centres undefined)?
aSyn 5UTR inh: inactive

How did Cc1sc2ncnc(NCCCn3ccnc3)c2c1C do in these assays?
IEC-6 tox: inactive; APP transl inh: inactive; BaF3 parental: inactive; aSyn 5UTR inh: inactive; KLF5 inh: inactive; Ba/F3 V617F tox: inactive

What do the screens show for `COc1ccc2nc(NC(=O)CN3CCOCC3)sc2c1`?
IEC-6 tox: inactive; APP transl inh: inactive; BaF3 parental: inactive; aSyn 5UTR inh: inactive; KLF5 inh: inactive; Ba/F3 V617F tox: 82.7; BaF3 parental 2: inactive; JAK2V617F confrm: inactive

How did COc1ccccc1CNc1ncc(-c2ccc(F)cc2)n1C do in these assays?
IEC-6 tox: inactive; aSyn 5UTR inh: inactive; KLF5 inh: inactive

Results for N#CC1(NC(=O)COC(=O)c2nccnc2N)CCCCC1 ?
aSyn 5UTR inh: inactive

What do the screens show for `Cc1ccc(NC(=O)c2cccc(NC3=NC4CS(=O)(=O)CC4S3)c2)cc1` (centres undefined)?
IEC-6 tox: inactive; aSyn 5UTR inh: inactive; KLF5 inh: inactive

What do the screens show for `Cn1c2ccccc2c2cc([N+](=O)[O-])ccc21`?
IEC-6 tox: inactive; BaF3 parental: inactive; aSyn 5UTR inh: inactive; KLF5 inh: inactive; Ba/F3 V617F tox: inactive

Results for Cc1cccc(C2c3[nH]c4ccccc4c3CCN2Cc2ccc(C)s2)n1 (centres undefined) ?
IEC-6 tox: inactive; APP transl inh: inactive; BaF3 parental: inactive; aSyn 5UTR inh: inactive; KLF5 inh: inactive; Ba/F3 V617F tox: 27; BaF3 parental 2: inactive; JAK2V617F confrm: inactive

What do the screens show for `O=C(CS(=O)(=O)Cc1ccccc1)NCCc1ccc(F)cc1`?
IEC-6 tox: inactive; aSyn 5UTR inh: inactive; KLF5 inh: inactive

How did CN(Cc1ccccc1)C(=O)COC(=O)c1ccc(Cl)c(N)c1 do in these assays?
IEC-6 tox: inactive; APP transl inh: inactive; BaF3 parental: inactive; aSyn 5UTR inh: inactive; KLF5 inh: inactive; Ba/F3 V617F tox: 94; BaF3 parental 2: inactive; JAK2V617F confrm: inactive

Results for Cc1cc(F)ccc1NCc1ccncc1 ?
IEC-6 tox: inactive; APP transl inh: inactive; BaF3 parental: inactive; aSyn 5UTR inh: inactive; KLF5 inh: inactive; Ba/F3 V617F tox: 50.1; BaF3 parental 2: inactive; JAK2V617F confrm: inactive

How did Cc1ccc(CC(=O)NCc2cccnc2)cc1 do in these assays?
IEC-6 tox: inactive; APP transl inh: inactive; BaF3 parental: inactive; aSyn 5UTR inh: inactive; KLF5 inh: inactive; Ba/F3 V617F tox: 58; BaF3 parental 2: inactive; JAK2V617F confrm: inactive
